# Bioassay records (PubChem)
# LmPK inh – blocks Leishmania mexicana pyruvate kinase activity | Q27686 | purified LmPK, Kinase-Glo ATP luminescence, 1 h | Potency, µM (doses to about 57.5 µM), without a hit: top-dose activity change, negative = inhibition, hits mostly inhibitors | 290,000 tested, 0.37% active; active means well fitted curve in the direction sought with a large enough effect; inconclusive means small, poorly fitted or top-dose-only effect, or another doubt; inactive means no such curve, though single readings can be large; an effect the other way counts as inactive or inconclusive; further: potency means the concentration at half of the fitted maximal effect; on the % scale 0 is the no-effect control and ±100 the full control effect
# Target sequence (Q27686 whole entry, looked up): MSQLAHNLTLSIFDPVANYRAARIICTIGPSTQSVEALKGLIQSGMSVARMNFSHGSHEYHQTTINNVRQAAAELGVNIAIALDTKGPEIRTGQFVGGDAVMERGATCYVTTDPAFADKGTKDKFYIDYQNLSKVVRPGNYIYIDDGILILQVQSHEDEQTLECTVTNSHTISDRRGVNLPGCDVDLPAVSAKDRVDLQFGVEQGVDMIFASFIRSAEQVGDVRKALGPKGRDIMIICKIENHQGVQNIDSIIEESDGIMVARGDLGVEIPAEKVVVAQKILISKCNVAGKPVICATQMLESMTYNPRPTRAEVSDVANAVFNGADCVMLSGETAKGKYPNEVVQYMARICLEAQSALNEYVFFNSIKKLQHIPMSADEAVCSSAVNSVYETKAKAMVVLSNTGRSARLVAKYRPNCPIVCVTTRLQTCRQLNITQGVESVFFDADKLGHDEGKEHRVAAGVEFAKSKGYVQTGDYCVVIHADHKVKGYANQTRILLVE
#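 Kinase-Glo luminescence read after 1 h RT reaction of 0.1 nM LmPK with 0.5 mM PEP and 0.1 mM ADP. Activity scaled between uninhibited and enzyme-free controls.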
# Tb PYK inh – inhibitors of Trypanosoma brucei pyruvate kinase; Q57TT1; TbPYK enzyme, Kinase-Glo Plus ATP luminescence, 45 min; Potency, µM (top dose mostly 76.8 µM), inactives show top-dose activity, negative = inhibition, most hits filed as inhibitors; 410,000 tested, 0.12% active; active means well fitted curve in the direction sought with a large enough effect; inconclusive means small, poorly fitted or top-dose-only effect, or another doubt; inactive means no such curve, though single readings can be large; an effect the other way counts as inactive or inconclusive; further: potency means the concentration at half of the fitted maximal effect; on the % scale 0 is the no-effect control and ±100 the full control effect; nearly all actives have a fitted effect of over 50% in size
#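 Assay buffer: 50 mM TEA pH 7.2, 100 mM KCl, 10 mM MgCl2, 0.05% BSA, 0.01% Tween-20. Pyruvate kinase from T. brucei plus substrate met compound, then ADP (130 uM final). Luminescence was read post 45 min RT.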
# NS1 function inh – influenza NS1 inhibition. Potency, µM (doses to about 46.1 µM), without a hit: at the highest dose activity, positive = more growth. 270,000 tested, 0.4% active; further: potency means the concentration at half of the fitted maximal effect; actives are rising curves; nearly all actives have a fitted effect of over 50% in size
#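 A cell-based growth assay was used: compounds that relieve NS1-induced slow growth of budding yeast raise OD600. Assay medium was yeast nitrogen base with ammonium sulphate and -URA supplement, pH 6.0, with 2% galactose.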
# CHX counter – counter-screen for Shiga toxin inhibitors: cycloheximide protein synthesis inhibition; cell reporter, cycloheximide protein synthesis inhibition counterscreen; max response, %; 300,000 tested, 12% active; AID 2314; in the data active means max response mostly above about 13%, no sharp cut-off; inactive means mostly below about 14%; further: read at 38.3 µM for the half of the compounds with a filed dose; 0% is about no effect
# SARS PLpro yeast – inhibitors of SARS-CoV papain-like protease in yeast; S. cerevisiae expressing SARS-CoV PLpro, growth rescue; Potency, µM (series often up to 32.9 µM), without a hit: at the top dose activity, positive = growth rescue, most hits filed as activators; 330,000 tested, 0.19% active; further: potency means the concentration at half of the fitted maximal effect; 0% is about no effect; nearly all actives have a fitted effect of over 55% in size
# Shiga inhibitor – inhibitors of Shiga toxin in Vero cells; inhibition, % at 38.7 µM; Vero cells, Shiga toxin protein synthesis inhibition reporter; AID 2315; 290,000 tested, 9.2% active; in the data active means inhibition mostly above about 28%, no sharp cut-off; inactive means mostly below about 43%; further: 0% is about no effect
# Active calls of the source: *; ? = inconclusive; . = not tested or not shown. This is one part of a sample in which hits are shown more often than they occur. Unless noted, the call rests on the fitted dose curve.
SMILES,LmPK inh,Tb PYK inh,NS1 function inh,CHX counter,SARS PLpro yeast,Shiga inhibitor
CCOc1ccc(C2C=C(c3ccccc3)Nc3nnnn32)cc1 (centres undefined),0%,4%,10%,58*,0%,131*
c1ccc(-c2cn(CC3CCCCC3)nn2)cc1,-8%,6%,-37%,37*,-10%,45*
COc1ccc(N2CC(NC(=O)Cc3cccs3)CC2=O)cc1 (centres undefined),.,-6%,.,.,.,.
O=C(NC(=S)Nc1nc2ccccc2s1)c1ccco1,0%,-8%,-3%,35*,-6%,30*
CCOC(=O)c1cccc(NC(=O)C2CCCN(c3nnc(C)c4c(C)n(-c5ccccc5)nc34)C2)c1 (centres undefined),.,-1%,.,.,.,.
CNc1cncc(-c2cccc(C(=O)N(C)C)c2)n1,.,1%,.,.,.,.
CCOC(=O)N1CCN(C(=O)C[C@@H]2C[C@@]3(C(=O)OCC)CCC=C3N(Cc3ccccc3)C2=O)CC1,.,-3%,.,.,.,.
O=C(O)c1ccc(N/N=C/c2ccc(-c3cccc(Cl)c3)o2)cc1,2%,3%,-10%,60*,-20%,82*
O=c1[nH]c(CSc2nnc(Nc3ccccc3)s2)nc2ccccc12,4%,-4%,4%,-2,-1%,-8
CC(C)c1nc(CNC(=O)C2CCC(=O)N(CCc3cccc(F)c3)C2)cs1 (centres undefined),-4%,-9%,0%,-3,1%,-9
Cc1cccc(C(=O)Nc2nnc(Cc3ccccc3)s2)c1,0%,-3%,5%,9.3*,-7%,8
Cn1c(=O)c2cn(-c3ccccc3)cc2n(C)c1=O,5%,-6%,-18%,-1,4%,-11
Cc1cccc(Nc2nc(N)nc(CCl)n2)c1,-9%,-5%,1%,61*,-1%,77*
CC(C)c1nnc(NC(=O)c2cccc(NC(=O)C(F)(F)F)c2)s1,2%,-11%,.,47*,2%,84*
CC(=O)c1ccc(Nc2nc3ccccc3nc2-n2nc(C)cc2C)cc1,.,-9%,.,.,.,.
Cc1ccccc1C(=O)OC(C)CN1CCN(C)CC1 (centres undefined),5%,3%,.,4,5%,-6
CCOc1ccc(NC(=O)CN(c2ccc(OC)cc2)S(=O)(=O)c2cccs2)cc1,.,1%,.,.,3%,.
O=C(CN1C(=O)CC(c2ccco2)Sc2ccccc21)NCC1CCCO1 (centres undefined),5%,-8%,5%,-2,-5%,-15
Cc1ccc(CNC(=O)CSc2ncccn2)cc1,0%,-15%,0%,24*,6%,43*
COc1ccc(-c2nnc(-c3ccc(F)cc3)o2)cc1,0%,5%,-2%,48*,-2%,90*
N#Cc1c(-c2ccccc2F)cc(C2CC2)nc1SCC(=O)c1cccs1,-1%,1%,12%,13*,8%,-12
O=C1NC(=O)C(Cc2ccc(Cl)cc2)(c2ccccc2)N1 (centres undefined),.,16%,.,.,.,.
CCC(=O)Nc1cccc(NC(=O)c2ccccc2Cl)c1,8%,2%,.,-3,0%,6
O=C(COC(=O)c1cccnc1Cl)Nc1ccc2c(c1)OCO2,-14%,2%,.,32*,-1%,97*
Cc1ccc(C(=O)NCc2ccccc2)c(F)c1F,1%,2%,-3%,14,0%,65*
CC(OC(=O)c1ccc(OCC2CCCO2)cc1)C(=O)N(C)Cc1ccccc1 (centres undefined),.,-5%,.,.,-4%,.
COC(c1ccccc1)c1nnc(CCC(=O)N(C)CCCC2CCCC2)o1 (centres undefined),3%,6%,-31%,27*,0%,46*
COc1ccc(OC)c(CCNC(=O)c2ccc3c(c2)N(Cc2ccc(C)cc2)CCS3)c1,.,-4%,.,.,.,.
O=C(Nc1ccc(NC(=O)c2cccs2)cc1)c1ccco1,-13%,-2%,-3%,31*,-21%,36
